The source of these data is PMC7862700, “An all-to-all approach to the identification of sequence-specific readers for epigenetic DNA modifications on cytosine”.

Holding throughout (test): DAPPL (digital affinity profiling via proximity ligation, sequencing); 10 mM Tris-HCl pH 7.5, 50 mM NaCl, 1 mM DTT, 4% glycerol, room temperature, 30 min; GST-TFs on glutathione beads, 16-mer random dsDNA library, 0.1% formaldehyde crosslink after washing; high values mean tight binding
Conditions in all cases: protein: recombinant; tags: N-terminal GST; dsDNA, one strand shown

One assay has as its target T1, ERG (Homo sapiens, UniProt P11308 1-479).
T1 sequence: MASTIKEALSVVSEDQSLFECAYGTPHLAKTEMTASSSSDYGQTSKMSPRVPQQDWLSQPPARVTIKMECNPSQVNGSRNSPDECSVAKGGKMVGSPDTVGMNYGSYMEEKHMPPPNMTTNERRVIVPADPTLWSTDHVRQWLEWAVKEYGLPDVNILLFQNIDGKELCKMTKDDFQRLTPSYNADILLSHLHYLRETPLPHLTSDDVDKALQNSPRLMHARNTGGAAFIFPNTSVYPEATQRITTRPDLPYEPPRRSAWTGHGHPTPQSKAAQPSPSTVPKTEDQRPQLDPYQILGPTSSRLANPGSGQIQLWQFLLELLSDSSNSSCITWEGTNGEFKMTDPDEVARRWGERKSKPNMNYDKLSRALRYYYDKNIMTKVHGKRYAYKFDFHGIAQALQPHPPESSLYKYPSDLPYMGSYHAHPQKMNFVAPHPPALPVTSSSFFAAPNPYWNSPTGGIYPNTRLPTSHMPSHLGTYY
Summed up:
(§1)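 Sequencing on an Illumina NextSeq500 followed washing, crosslinking with 0.1% formaldehyde, proximity ligation (BsaI/T4 ligase, 1 h, 37 °C) and PCR amplification of pools that had been incubated for 30 min at room temperature with 200 nmole of a random double-stranded 16-mer DNA library in Tris/NaCl/DTT/glycerol buffer. Each pool held DNA-barcoded human transcription factors, expressed in yeast as GST fusions and captured on glutathione beads, plus a tag-only sample. Binding signal is a hexamer's read frequency for a factor divided by its frequency in the tag-only sample.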

The next assay has as its target T2, EHF (Homo sapiens, UniProt Q9NZC4 1-300).
T2 sequence: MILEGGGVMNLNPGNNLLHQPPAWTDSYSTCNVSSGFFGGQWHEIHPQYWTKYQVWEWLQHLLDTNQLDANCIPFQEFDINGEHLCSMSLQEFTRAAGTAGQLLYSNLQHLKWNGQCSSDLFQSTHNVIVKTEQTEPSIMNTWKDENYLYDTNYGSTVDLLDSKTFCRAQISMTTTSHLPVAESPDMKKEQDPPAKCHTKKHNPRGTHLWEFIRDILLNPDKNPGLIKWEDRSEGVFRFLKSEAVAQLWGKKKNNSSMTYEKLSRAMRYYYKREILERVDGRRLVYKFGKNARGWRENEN
The method in brief: as §1

The next assay addresses T3, ELK3 (Homo sapiens, UniProt P41970 1-407).
T3 sequence: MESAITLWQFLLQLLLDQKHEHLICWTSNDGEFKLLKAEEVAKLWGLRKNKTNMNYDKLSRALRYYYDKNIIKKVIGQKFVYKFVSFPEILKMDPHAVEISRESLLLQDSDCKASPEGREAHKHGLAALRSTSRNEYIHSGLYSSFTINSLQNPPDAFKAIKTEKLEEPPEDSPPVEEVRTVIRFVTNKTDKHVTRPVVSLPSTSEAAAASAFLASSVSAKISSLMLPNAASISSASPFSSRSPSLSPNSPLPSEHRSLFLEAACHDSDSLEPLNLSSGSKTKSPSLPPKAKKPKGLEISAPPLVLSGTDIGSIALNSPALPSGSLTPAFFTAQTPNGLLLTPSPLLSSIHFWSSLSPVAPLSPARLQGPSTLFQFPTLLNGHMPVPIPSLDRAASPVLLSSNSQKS
Summed up:
as §1

A further assay deals with ETV5 (Homo sapiens, UniProt P41161 1-510). The method in brief:
as §1

The next assay addresses T4, SPIC (Homo sapiens, UniProt Q8N5J4 1-248).
T4 sequence: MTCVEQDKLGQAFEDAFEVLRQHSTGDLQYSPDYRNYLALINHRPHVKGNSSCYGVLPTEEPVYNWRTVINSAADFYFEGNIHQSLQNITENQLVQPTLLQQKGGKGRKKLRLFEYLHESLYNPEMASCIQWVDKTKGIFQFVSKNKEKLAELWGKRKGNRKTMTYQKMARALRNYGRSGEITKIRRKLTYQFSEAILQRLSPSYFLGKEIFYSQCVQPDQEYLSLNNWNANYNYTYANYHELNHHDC
The method in brief:
as §1

A further assay deals with T5, ERF (Homo sapiens, UniProt P50548 1-548).
T5 sequence: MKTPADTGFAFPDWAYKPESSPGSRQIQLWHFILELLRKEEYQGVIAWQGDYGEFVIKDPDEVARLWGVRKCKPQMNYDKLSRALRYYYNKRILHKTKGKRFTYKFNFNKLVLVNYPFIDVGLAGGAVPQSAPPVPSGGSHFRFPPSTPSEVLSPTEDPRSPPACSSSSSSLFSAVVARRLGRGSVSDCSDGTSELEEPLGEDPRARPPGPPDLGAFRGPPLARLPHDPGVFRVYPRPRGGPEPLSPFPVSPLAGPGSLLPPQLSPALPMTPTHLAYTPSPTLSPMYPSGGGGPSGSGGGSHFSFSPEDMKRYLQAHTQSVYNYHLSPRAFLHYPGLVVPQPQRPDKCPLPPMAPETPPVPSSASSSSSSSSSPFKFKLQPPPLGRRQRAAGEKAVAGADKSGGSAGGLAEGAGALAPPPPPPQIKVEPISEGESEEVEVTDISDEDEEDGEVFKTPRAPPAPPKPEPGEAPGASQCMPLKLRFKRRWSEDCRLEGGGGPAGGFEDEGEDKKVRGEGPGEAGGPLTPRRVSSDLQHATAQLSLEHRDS
The method in brief: as §1

Another assay has as its target T6, ELK1 (Homo sapiens, UniProt P19419 1-428).
T6 sequence: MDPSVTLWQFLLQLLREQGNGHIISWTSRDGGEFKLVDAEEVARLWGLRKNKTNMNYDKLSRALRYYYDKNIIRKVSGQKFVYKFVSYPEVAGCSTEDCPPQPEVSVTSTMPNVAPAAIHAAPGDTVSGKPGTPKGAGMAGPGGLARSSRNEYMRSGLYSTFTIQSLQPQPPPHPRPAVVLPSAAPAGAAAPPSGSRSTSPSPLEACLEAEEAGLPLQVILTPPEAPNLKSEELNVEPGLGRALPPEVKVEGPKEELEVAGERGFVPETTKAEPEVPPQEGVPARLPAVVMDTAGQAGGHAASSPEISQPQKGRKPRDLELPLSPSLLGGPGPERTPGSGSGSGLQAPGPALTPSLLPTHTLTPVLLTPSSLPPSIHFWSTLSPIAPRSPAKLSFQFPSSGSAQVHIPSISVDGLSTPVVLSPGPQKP
The method in brief: as §1

For the next assay, the target named is SPIB (Homo sapiens, UniProt Q01892 1-262). The method in brief:
as §1

The next assay addresses T7, ELF3 (Homo sapiens, UniProt P78545 1-371).
T7 sequence: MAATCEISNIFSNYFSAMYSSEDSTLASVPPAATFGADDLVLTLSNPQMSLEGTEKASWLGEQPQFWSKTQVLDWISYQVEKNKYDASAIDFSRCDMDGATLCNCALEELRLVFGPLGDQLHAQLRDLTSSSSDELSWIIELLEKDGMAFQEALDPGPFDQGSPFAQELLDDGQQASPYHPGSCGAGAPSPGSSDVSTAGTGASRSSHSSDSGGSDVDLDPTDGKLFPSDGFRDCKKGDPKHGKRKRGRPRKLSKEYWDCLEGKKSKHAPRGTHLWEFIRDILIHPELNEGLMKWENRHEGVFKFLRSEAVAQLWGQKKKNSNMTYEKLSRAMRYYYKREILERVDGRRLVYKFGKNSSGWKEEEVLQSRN
The method in brief: as §1

A further assay concerns the target ETV1 (Homo sapiens, UniProt P50549 1-477). The method in brief: as §1
The target of a further assay is T8, ETS2 (Homo sapiens, UniProt P15036 1-469).
T8 sequence: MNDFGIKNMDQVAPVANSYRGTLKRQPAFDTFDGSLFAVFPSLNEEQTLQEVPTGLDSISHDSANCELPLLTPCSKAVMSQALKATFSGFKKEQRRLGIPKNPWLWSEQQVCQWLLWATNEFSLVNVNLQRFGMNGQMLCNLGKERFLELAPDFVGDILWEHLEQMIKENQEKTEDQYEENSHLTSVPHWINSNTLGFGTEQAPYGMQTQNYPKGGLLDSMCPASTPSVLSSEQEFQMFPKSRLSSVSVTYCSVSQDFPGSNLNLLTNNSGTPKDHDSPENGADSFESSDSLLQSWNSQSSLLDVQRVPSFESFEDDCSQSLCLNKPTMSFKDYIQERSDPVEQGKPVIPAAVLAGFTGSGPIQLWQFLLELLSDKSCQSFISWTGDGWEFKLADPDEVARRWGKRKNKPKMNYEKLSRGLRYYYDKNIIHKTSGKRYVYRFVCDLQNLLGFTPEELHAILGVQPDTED
Summed up: as §1

Another assay has as its target T9, SPDEF (Homo sapiens, UniProt O95238 1-335).
T9 sequence: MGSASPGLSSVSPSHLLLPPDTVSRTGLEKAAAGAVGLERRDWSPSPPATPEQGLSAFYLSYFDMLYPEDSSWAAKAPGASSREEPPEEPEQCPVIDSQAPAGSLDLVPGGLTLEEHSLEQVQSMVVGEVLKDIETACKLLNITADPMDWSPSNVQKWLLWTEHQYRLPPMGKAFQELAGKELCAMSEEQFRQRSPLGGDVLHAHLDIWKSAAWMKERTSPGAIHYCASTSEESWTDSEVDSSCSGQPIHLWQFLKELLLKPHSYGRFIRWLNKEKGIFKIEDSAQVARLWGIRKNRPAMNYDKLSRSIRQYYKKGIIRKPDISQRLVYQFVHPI
Summed up:
as §1

For another assay, the target named is T10, ETV7 (Homo sapiens, UniProt Q9Y603 1-341).
T10 sequence: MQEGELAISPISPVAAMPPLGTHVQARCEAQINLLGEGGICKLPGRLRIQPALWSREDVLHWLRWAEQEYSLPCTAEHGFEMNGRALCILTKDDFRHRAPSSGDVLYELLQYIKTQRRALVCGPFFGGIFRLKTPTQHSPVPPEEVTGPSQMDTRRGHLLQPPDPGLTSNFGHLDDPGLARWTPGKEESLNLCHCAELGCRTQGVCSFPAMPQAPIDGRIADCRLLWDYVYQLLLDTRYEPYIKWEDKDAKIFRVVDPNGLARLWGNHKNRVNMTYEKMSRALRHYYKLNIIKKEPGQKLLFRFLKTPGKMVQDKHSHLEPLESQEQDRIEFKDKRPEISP
The method in brief:
as §1

Another assay deals with T11, ETV3 (Homo sapiens, UniProt P41162-2 1-143).
T11 sequence: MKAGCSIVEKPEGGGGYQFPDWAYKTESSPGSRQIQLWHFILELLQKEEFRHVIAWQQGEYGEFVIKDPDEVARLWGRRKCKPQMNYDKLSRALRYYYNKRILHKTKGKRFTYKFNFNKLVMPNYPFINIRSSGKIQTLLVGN
The method in brief:
as §1

The target in another assay is ETV6 (Homo sapiens, UniProt P41212 1-452). Summed up: as §1
Chain of ETV6 (P41212 whole entry): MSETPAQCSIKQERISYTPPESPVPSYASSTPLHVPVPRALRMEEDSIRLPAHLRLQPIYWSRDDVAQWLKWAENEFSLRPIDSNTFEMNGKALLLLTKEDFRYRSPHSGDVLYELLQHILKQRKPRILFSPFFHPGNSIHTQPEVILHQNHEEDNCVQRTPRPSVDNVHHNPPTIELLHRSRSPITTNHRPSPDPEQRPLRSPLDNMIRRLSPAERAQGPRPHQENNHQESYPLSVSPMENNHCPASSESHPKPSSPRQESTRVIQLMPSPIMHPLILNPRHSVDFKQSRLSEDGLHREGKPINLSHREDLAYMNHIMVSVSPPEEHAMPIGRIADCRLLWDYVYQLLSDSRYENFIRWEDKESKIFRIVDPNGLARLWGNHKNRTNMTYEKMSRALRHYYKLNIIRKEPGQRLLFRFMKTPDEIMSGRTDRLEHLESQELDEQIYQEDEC

Chain of ETV5 (P41161 whole entry): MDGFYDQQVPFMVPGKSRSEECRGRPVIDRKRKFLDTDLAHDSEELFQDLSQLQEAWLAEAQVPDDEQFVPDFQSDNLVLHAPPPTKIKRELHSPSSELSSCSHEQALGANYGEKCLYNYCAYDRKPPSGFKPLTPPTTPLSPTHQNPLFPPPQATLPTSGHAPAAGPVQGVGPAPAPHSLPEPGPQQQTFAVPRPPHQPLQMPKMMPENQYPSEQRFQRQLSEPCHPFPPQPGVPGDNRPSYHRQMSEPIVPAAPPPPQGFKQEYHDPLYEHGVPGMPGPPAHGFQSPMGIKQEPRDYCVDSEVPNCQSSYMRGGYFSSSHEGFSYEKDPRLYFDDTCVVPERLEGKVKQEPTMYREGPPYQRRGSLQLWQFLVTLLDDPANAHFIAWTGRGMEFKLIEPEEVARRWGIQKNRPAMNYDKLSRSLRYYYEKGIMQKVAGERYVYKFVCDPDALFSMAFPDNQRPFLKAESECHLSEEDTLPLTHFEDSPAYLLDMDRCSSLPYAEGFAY
Chain of SPIB (Q01892 whole entry): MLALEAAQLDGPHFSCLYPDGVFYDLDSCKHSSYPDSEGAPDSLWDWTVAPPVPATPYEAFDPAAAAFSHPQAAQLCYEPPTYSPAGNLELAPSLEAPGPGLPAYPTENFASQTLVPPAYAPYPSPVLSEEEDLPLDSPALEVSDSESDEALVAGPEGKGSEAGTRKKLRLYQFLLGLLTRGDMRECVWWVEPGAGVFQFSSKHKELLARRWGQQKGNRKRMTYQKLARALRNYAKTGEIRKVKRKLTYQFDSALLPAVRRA
Chain of ETV1 (P50549 whole entry): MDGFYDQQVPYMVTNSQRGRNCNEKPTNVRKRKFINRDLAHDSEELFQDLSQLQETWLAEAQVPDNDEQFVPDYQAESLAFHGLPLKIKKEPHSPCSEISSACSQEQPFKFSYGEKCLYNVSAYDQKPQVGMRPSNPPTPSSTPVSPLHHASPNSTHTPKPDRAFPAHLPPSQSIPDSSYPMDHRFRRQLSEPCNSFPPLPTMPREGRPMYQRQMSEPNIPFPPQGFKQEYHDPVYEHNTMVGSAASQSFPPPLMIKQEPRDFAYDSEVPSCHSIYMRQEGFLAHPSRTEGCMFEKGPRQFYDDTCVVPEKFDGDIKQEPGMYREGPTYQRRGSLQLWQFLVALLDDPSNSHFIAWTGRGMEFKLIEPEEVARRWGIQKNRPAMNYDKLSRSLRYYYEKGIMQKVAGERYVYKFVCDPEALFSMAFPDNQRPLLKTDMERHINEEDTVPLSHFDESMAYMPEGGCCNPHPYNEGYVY

As to AGTTAC, the binding signal was 1 fold enrichment (6-mer frequency, TF over GST control) with ERG; 1.02 fold enrichment (6-mer frequency, TF over GST control) with EHF; 1.03 fold enrichment (6-mer frequency, TF over GST control) with ELK3; 1.05 fold enrichment (6-mer frequency, TF over GST control) with ETV5; 1.1 fold enrichment (6-mer frequency, TF over GST control) with SPIC; 1.01 fold enrichment (6-mer frequency, TF over GST control) in the assay with ERF.

On to GCCGGA, for which the binding signal was 1.17 fold enrichment (6-mer frequency, TF over GST control) with ELK1; 1.27 fold enrichment (6-mer frequency, TF over GST control) with ERG; 1.08 fold enrichment (6-mer frequency, TF over GST control) in the assay with EHF; 1.01 fold enrichment (6-mer frequency, TF over GST control) with SPIB; 1.11 fold enrichment (6-mer frequency, TF over GST control) in the assay with ELK3; 1.16 fold enrichment (6-mer frequency, TF over GST control) in the assay with ETV5. Further, the binding signal is 1.05 fold enrichment (6-mer frequency, TF over GST control) with ELF3; 1.07 fold enrichment (6-mer frequency, TF over GST control) in the assay with ETV1; 1.01 fold enrichment (6-mer frequency, TF over GST control) in the assay with ETS2; 1.37 fold enrichment (6-mer frequency, TF over GST control) with SPDEF; 1 fold enrichment (6-mer frequency, TF over GST control) in the assay with ETV7; 1.1 fold enrichment (6-mer frequency, TF over GST control) with ETV3. Moreover, in the assay with ETV6, the binding signal is 1.07 fold enrichment (6-mer frequency, TF over GST control).
